In PubChem BioAssay AID1814 (Broad Institute, 2009):
Out of some 300,000 compounds screened, about 22,000 (7.3%) were called active. Inconclusive results (about 2%) are left out. No stated cut-off is given here; in the data, active means activity score below about -60%; inconclusive means mostly about -28% to -61%; inactive means positive scores. The full list was thinned out, with actives kept by preference.

assay: Activators via SNCA 5'UTR binding, MLPCN (AID 1814); conditions: alpha-synuclein 5'UTR reporter, activators screen; active compounds read low; tested at 7.5 µM

| SMILES | activity score |
| --- | --- |
| CCOc1ccc(NC(=O)Nc2cc(C)ccc2OC)cc1 | -78.4% (active) |
| [O-][n+]1onc2c1CCc1[nH]c(-c3ccccc3)nc1-2 | -130% (active) |
| CCC(=O)Nc1ccc(-c2ccc(N3CCCCC3)nn2)cc1 | -132% (active) |
| COc1ccc2nc(SCc3ccccc3)nc(C)c2c1 | -70.7% (active) |
| COc1ccc(C(=O)Nc2ccc(F)cc2F)cc1 | -88.9% (active) |
| NC(=O)Nc1ccccc1C(=O)NCCc1ccccc1 | -90.2% (active) |
| O=C1c2ccccc2NC(c2ccccc2O)N1NS(=O)(=O)c1ccccc1 (stereo not given) | -64.1% (active) |
| CCOc1ccc(N/C=C/C(=O)c2cc(OC)c(OC)c(OC)c2)cc1 | -117% (active) |
| CC(=O)Nc1ccccc1C(=O)C(=O)Nc1ccc(F)cc1 | -64.9% (active) |
| C/C(=N\NC(=O)c1cccnc1)c1ccc(-c2ccccc2)cc1 | -92.7% (active) |
| O=c1c2cc(-c3ccccc3)sc2nc2n1N=C(c1cccs1)CS2 | -105% (active) |
| COC(=O)c1cn(CC(=O)NCc2cccs2)c2ccccc12 | -111% (active) |
| CN1CCN(C2Cc3ccc(Cl)cc3Sc3ccc(F)cc32)CC1 (stereo not given) | 104% (inactive) |
| COc1cccc2sc(Nc3nc(C)c(C(C)=O)s3)nc12 | -179% (active) |
| Cc1ccc(SCCSc2ncccn2)cc1 | -110% (active) |
| O=C(Nc1ccc(O)cc1)c1ccc(NC(=O)c2ccco2)cc1 | -72.7% (active) |
| COc1ccc(Cc2n[nH]c(=S)n2NC(=O)Nc2ccc(C)cc2)cc1 | -75.9% (active) |
| Cc1noc(C)c1CCC(=O)N1CCCC(CO)(Cc2ccccc2)C1 (stereo not given) | -110% (active) |
| O=C(Nc1cccc(-c2nc3ncccc3o2)c1)c1ccco1 | -72.9% (active) |
| COc1ccc(C(=O)CCc2ccccc2O)c(OC)c1 | -128% (active) |
| CCc1c(C)sc(NC(=O)c2cccs2)c1C(N)=O | -151% (active) |
| Nc1ccc(N=Nc2ccccc2Cl)c(N)n1 | -165% (active) |
| COc1ccc(CNc2ccc3c(c2)CCC3)cc1OC | -177% (active) |
| NC(=O)CSc1nnc(NC(=O)c2ccc3ccccc3c2)s1 | -88.3% (active) |
| S=C(c1ccc(-c2ccccc2)o1)N1CCCCC1 | -113% (active) |
| CNc1[nH]ncc1[N+](=O)[O-] | -74.2% (active) |
| Oc1c(Br)cccc1/C=N/Nc1c(F)c(F)c(F)c(F)c1F | -72.3% (active) |

| SMILES | activity score |
| --- | --- |
| CCSc1nnc(-c2cc3c(s2)-c2ccccc2CC3)o1 | -102% (active) |
| COc1cccc(/C=N/NC(=O)c2[nH]nc3c2CCc2ccccc2-3)c1O | 76.4% (inactive) |
| COc1ccc(N=C(C)c2sc3ccccc3c2O)cc1 | -125% (active) |
| COc1ccc2[nH]c3c(=O)n(Cc4ccco4)cnc3c2c1 | -65.2% (active) |
| Cc1ccc(O)c(NC(=O)c2cc(-c3ccco3)on2)c1 | -184% (active) |
| Cc1cc(-n2nc(C)cc2C)n2ncc(-c3ccccc3)c2n1 | -73.6% (active) |
| COc1ccc(C(=O)O/N=C(\N)c2ccccn2)cc1[N+](=O)[O-] | -177% (active) |
| Cc1cc(C(=O)N/N=C\C(Br)=C\c2ccccc2)c(C)o1 | -124% (active) |
| O=C(/C(=C/c1cccc(Cl)c1)c1nc2ccccc2[nH]1)c1ccccc1 | -338% (active) |
| CCCCCCCCn1c2c(c(=N)c3c1CCC3)CCCC2 | 101% (inactive) |
| CCN1CCN(c2cc3nc(C)n(Cc4ccccc4)c(=O)c3cc2NC(=O)c2ccccc2F)CC1 | 65.1% (inactive) |
| c1ccc2c(C[n+]3csc4ccccc43)cccc2c1 | -83.3% (active) |
| CSCCC(NC(=O)c1ccco1)C(=O)Nc1cc(C)ccn1 (stereo not given) | -130% (active) |
| CSCc1ccc(C(=O)Nc2cc(C)cc(C)c2)cc1 | -126% (active) |
| COc1ccc(NC(=O)Nc2ccc3nsnc3c2)cc1 | -138% (active) |
| NS(=O)(=O)c1ccc(Nc2nc(-c3ccccc3)cs2)cc1 | -117% (active) |
| O=C(Nc1cccc([N+](=O)[O-])c1)c1ccc2c(c1)OCO2 | -99.5% (active) |
| Clc1ccccc1SCc1nc2ccccc2[nH]1 | -90.6% (active) |
| CCc1ccc(NC(=O)Nc2ccncc2)cc1 | -76.8% (active) |
| Cc1nn(-c2ccccc2)c(Cl)c1/C=C/C(=O)c1ccc(O)cc1 | -125% (active) |
| CC(C)CNC(=O)C(=O)Nc1ccc(N(C)C)cc1 | -159% (active) |
| Cc1ccc(C(=O)Cc2nnc(C)s2)cc1 | -98.4% (active) |
| CN(C)c1ccc(-c2nnc(-c3cccnc3)o2)cc1 | -195% (active) |
| CCOC(=O)c1cn[nH]c1NC(=S)Nc1ccccc1 | -131% (active) |
| CCOC(=O)c1[nH]c2c(c1C)C(=O)CC(c1ccc(N(C)C)cc1)C2 (stereo not given) | -105% (active) |
| CCNC(=O)CSc1nc(-c2ccccc2)cs1 | -105% (active) |
| O=C(Nc1nc2ccc([N+](=O)[O-])cc2s1)c1ccncc1 | -104% (active) |

| SMILES | activity score |
| --- | --- |
| COC(=O)CCC(=O)N1CCCC(CO)(Cc2ccccc2)C1 (stereo not given) | -124% (active) |
| CC(C)c1cc(C(=O)N/N=C/C(Br)=C/c2ccccc2)n[nH]1 | -105% (active) |
| Cc1ccc(-n2nc3cc(Cl)c(NC(=O)c4ccco4)cc3n2)cc1 | -179% (active) |
| C=CCN(C(=O)Nc1ccc2c(c1)nc(C)n2C)c1ccccc1 | -71.4% (active) |
| N/C(=N\OC(=O)CC1CCCCC1)c1ccccc1 | -116% (active) |
| Cc1cccc(-n2ncc3c(N4CCc5ccccc54)ncnc32)c1 | -164% (active) |
| O=C(c1cc(-c2ccc(Cl)cc2)on1)N1CCN(c2ccccc2)CC1 | -113% (active) |
| O=C(Nc1ccccc1)c1ccc(NC(=O)c2cccs2)cc1 | -107% (active) |
| CC(C)(C)c1ccc(NC(=O)NCc2ccco2)cc1 | -123% (active) |
| O=C(CSc1nc2ccccc2o1)N/N=C/c1ccccc1C(=O)O | -97.9% (active) |
| Nc1ccccc1SCc1cc([N+](=O)[O-])cc2c1OCOC2 | -66.8% (active) |
| CCOC(=O)c1cc2n(c1C)-c1ccccc1C2=O | -108% (active) |
| COc1ccc(OCCCn2cccc2/C=C2/C(=N)N3OC(C)=CC3=NC2=O)cc1 | -95.9% (active) |
| CC(=O)c1sc(N/N=C/c2ccc(C(C)C)cc2)nc1C | -149% (active) |
| Cc1ccccc1NC(=O)CCOc1ccccc1 | -74.9% (active) |
| O=C(Cc1ccc(F)cc1)N/N=C/c1ccc2c(c1)OCO2 | -93.4% (active) |
| Cc1ccc2c(c1)NCC(C(=O)NC1CCC(C)CC1)O2 (stereo not given) | -67.9% (active) |
| CC(C)(C)C(=O)Nc1ccc(-c2cn3cccnc3n2)cc1 | -130% (active) |
| CCOC(=O)CSC1=C(C#N)C(c2sccc2C)CC(=O)N1 (stereo not given) | 75% (inactive) |
| S=C(NCc1ccco1)Nc1ccc2c(c1)OCCO2 | -105% (active) |
| CSc1ccccc1NC(=O)c1cc(C2CC2)on1 | -116% (active) |
| Cc1cccc(N2C(=O)C3C(c4ccccc4)OC4(C(=O)c5ccccc5C4=O)C3C2=O)c1 (stereo not given) | -66.3% (active) |
| CN(CCO)c1ccc(/C=N/Nc2nncc3ccccc23)cc1 | 57.2% (inactive) |
| COc1ccc(/C=C/C(=O)Nc2ccc(C34CC5CC(CC(O)(C5)C3)C4)cc2)cc1OC | 76.5% (inactive) |
| O=C(CN1C(=O)c2ccccc2S1(=O)=O)N1CCc2ccccc21 | 93.5% (inactive) |
| C/C(=N\NC(=O)c1nc(C)cc(C)n1)c1ccccc1 | -137% (active) |
| Cc1nn2cc(-c3ccc(Cl)cc3)cnc2c1Br | -110% (active) |

| SMILES | activity score |
| --- | --- |
| O=C(/C=C/c1ccc2c(c1)OCCO2)c1ccc(O)cc1 | -260% (active) |
| O=C(CNC(=O)c1ccccc1F)c1ccc(Br)cc1 | -97.5% (active) |
| CCCn1nnc2sc3c(c2c1=O)CCC(C)C3 (stereo not given) | -131% (active) |
| CCc1ccccc1NC(=O)c1cc(-c2ccc3c(c2)OCO3)on1 | -145% (active) |
| CC(=O)N(C)c1ccc(NC(=O)Nc2cccc3ccccc23)cc1 | -70.7% (active) |
| O=[N+]([O-])c1ccc2c(c1)Nc1nc3ccccc3nc1N2 | -94.2% (active) |
| COc1ccc(C2=NOC(C(=O)NCc3ccco3)C2)cc1OC (stereo not given) | 51.4% (inactive) |
| COc1cccc(NCCC(=O)c2cccc([N+](=O)[O-])c2)c1 | -115% (active) |
| FC(F)(F)c1ccnc(Oc2ccc(C3=NCCS3)cc2)c1 | -169% (active) |
| CCOC(=O)c1cnc2[nH]c3ccccc3n2c1=O | -85.9% (active) |
| COc1ccc(C2NC(=O)c3ccccc3N2)cc1 (stereo not given) | -70.6% (active) |
| COc1ccccc1-c1nnc(-c2ccc(F)cc2)o1 | -122% (active) |
| Cn1c(=O)n(C)c2cc(C(=O)Nc3ccc4c(c3)OCO4)ccc21 | -191% (active) |
| COc1ccccc1OCC(=O)O/N=C(\N)c1ccccn1 | -121% (active) |
| O=C(COC(=O)c1cccc(Br)c1)Nc1cccc2c1C(=O)c1ccccc1C2=O | -79% (active) |
| O=C(NCCCn1ccnc1)c1cc(-c2ccccc2)on1 | -632% (active) |
| CC1CCc2sc3nc(N4CCN(CCO)CC4)n4ncnc4c3c2C1 (stereo not given) | -73.1% (active) |
| COc1cccc(-c2nnc(N(C)C(=O)c3ccno3)s2)c1 | -79.4% (active) |
| Cc1nc2cc(NC(=O)NCc3ccccc3)ccc2o1 | -102% (active) |
| COc1ccc(C2CC(c3cccs3)=NN2c2ccccc2)cc1 (stereo not given) | -69% (active) |
| C=CCN(CC=C)S(=O)(=O)c1ccc(C(=O)Nc2sc3c(c2C(N)=O)CCCCC3)cc1 | -70.1% (active) |
| COc1ccc(C(=O)/C=C/c2cccnc2)c(OC)c1 | -81.3% (active) |
| O=C(c1ccc(CSc2ccccc2)cc1)N1CCCCCC1 | -99.5% (active) |
| Cc1ccc(-c2nc3ccccc3[nH]2)cc1N | -122% (active) |
